Among all 1,300 compounds or so, about 330 (25%) were called active. No rule for the calls is given here. Not all results are given here. Entries with a potency or affinity are not part of this list.
Test: MALME3 melanoma cell viability loss, dose response, orthogonal assay for MITF inhibitor project, CellTiter-Glo, cherry-picked (AID 493191)
Details: CellTiter-Glo luminescence, 24 h; series mostly up to 35 µM

SMILES	outcome
CN(C)CCNC(=O)COc1ccc(C23CC4CC(CC(C4)C2)C3)cc1	inactive
CN(C)c1ccc(/C=C2\SC(=O)N(CCc3nnc(N)s3)C2=O)cc1	inactive
Cc1[nH]n(-c2ccccc2)c(=O)c1N=Nc1cccc(C(=O)O)c1	inactive
C/C(=C\c1ccccc1)C(=O)Nc1ccc(Cl)cn1	inactive
O=[N+]([O-])c1cc(CN2CCN(c3ccccc3)CC2)c(O)c2ncccc12	inactive
O=[N+]([O-])c1ccccc1OCCCOc1cccc2cccnc12	inactive
Cc1ccc(-c2cn(-c3ccc(SC(F)F)cc3)c3[n+]2CCC3)cc1	inactive
C#CC(=O)N(c1ccc(OC)c(OC)c1)C(C(=O)NC1CCCC1)c1cccs1 (stereo not drawn)	inactive
C#CC(=O)N(c1ccc(OC)cc1OC)C(C(=O)NC1CCCC1)c1cccs1 (stereo not drawn)	inactive
Cc1ccc(NC(=O)c2ccc(OCC3CCCO3)cc2)c(C)c1 (stereo not drawn)	inactive
COc1ccc(N(CC(=O)NCC2CCCO2)S(=O)(=O)c2ccccc2)cc1OC (stereo not drawn)	inactive
CN(C)/C=N/c1ncc(C(=O)c2ccccc2)s1	inactive
Cc1ccc2nc(Cc3ccc(N)cc3)oc2c1	inactive
CCc1nc2oc3ccccc3c(=O)c2cc1C(=O)OC	inactive
COCCN(C(=O)CCl)C(C(=O)NC1CCCCC1)c1ccccc1C (stereo not drawn)	inactive
COc1ccc(N(C(=O)CCl)C(C(=O)NC2CCCCC2)c2cccnc2)cc1 (stereo not drawn)	inactive
COc1ccc(C(C(=O)NC2CCCCC2)N(C(=O)CCl)c2ccc(OC)cc2)cc1 (stereo not drawn)	inactive
Cc1cc(NC(=O)c2ccc(Cl)cc2Cl)no1	inactive
COCn1c(COc2ccccc2)nc2ccccc21	inactive
COc1ccc(Br)cc1/C=C/C(=O)c1ccc(NC(C)=O)cc1	inactive
O=C(N/N=C/c1ccccc1Cl)c1n[nH]c2c1CCCC2	inactive
Nc1c(N(CCC2=CCCCC2)C(=O)COc2ccc([N+](=O)[O-])cc2)c(=O)[nH]c(=O)n1Cc1ccccc1	inactive
Nc1ccc(Oc2cccc(Oc3ccc(N)cc3)c2)cc1	inactive

SMILES	outcome
O=[N+]([O-])c1ccc(Sc2cc[n+]([O-])c3ccccc23)c([N+](=O)[O-])c1	inactive
Cc1ccc(O)c(NC(=O)c2ccc3c(c2)C(=O)N(CC(C)C)C3=O)c1	inactive
O=C(Nc1ccc2nc3n(c(=O)c2c1)CCCC3)c1cc([N+](=O)[O-])ccc1F	inactive
O=C(Nc1ccc2c(c1)OCCO2)c1cccc(Cl)c1Cl	inactive
CC(C)CN=C(NS(=O)(=O)c1ccccc1)C(Cl)(Cl)Cl	inactive
CC(=O)c1c(C)[nH]c(C(=O)Nc2ccc(C)c(C)c2)c1C	inactive
Cc1ccc(C(=O)Nc2nc3ccc(Cl)cc3s2)o1	inactive
Cc1cc(C(F)(F)F)c2c(N)c(C(=O)Nc3cc(C)on3)sc2n1	inactive
O=C(Nc1nc2ccccc2s1)c1ccccc1[N+](=O)[O-]	inactive
CN(c1ccc2nc3ccccc3c(=O)n2n1)C1CCCCC1	inactive
CCOc1ccccc1-c1nc(-c2ccc(C)nc2OC)no1	inactive
CC(=O)Nc1nc(C)c(-c2csc(Nc3cccc(C(C)=O)c3)n2)s1	inactive
CS(=O)(=O)c1nc(-c2ccc(F)cc2)cc(C(F)(F)F)n1	inactive
COc1ccccc1-c1nc(-c2ccc(C)nc2OC)no1	inactive
CCOC(=O)c1cnc2c(ccc3ccccc32)c1N	inactive
O=C(Nc1cccc(Cl)c1)Nc1cc(S(=O)(=O)N2CCCCC2)ccc1Cl	inactive
O=C(N/N=C\c1cc(Br)ccc1O)c1ccc(S(=O)(=O)N2CCCCC2)cc1	inactive
O=C(Nc1ccc(S(=O)(=O)N2CCCCCC2)cc1)c1[nH]ncc1[N+](=O)[O-]	inactive
O=C(Nc1ccc(Cl)c(S(=O)(=O)N2CCOCC2)c1)c1ccc(OCC2CCCO2)cc1 (stereo not drawn)	inactive
Cc1ccc(NC(=O)c2ccc([N+](=O)[O-])s2)cc1S(=O)(=O)N1CCOCC1	inactive
O=C1CN(c2ccccc2)C(=S)N1C(=O)c1ccc(Br)cc1	inactive
COc1ccc(NC(=O)c2cc(F)cc(F)c2)cc1Cl	inactive
CN(C)c1ccc(NC(=O)Nc2ccc3c(c2)nnn3C)cc1	inactive

SMILES	outcome
O=[N+]([O-])/C=C\c1ccc(N2CCOCC2)cc1	inactive
COc1ccc(C(NC(C)=O)c2ccc3cccnc3c2O)c(OC)c1 (stereo not drawn)	inactive
CCOC(=O)c1ccc2nc(C)c(CCC(C)=O)c(Cl)c2c1	inactive
COc1ccc(C(=O)Nc2ccc(C)cn2)c(OC)c1	inactive
CC(C)N1C(=O)S/C(=C\c2ccc(-c3ccc(Cl)c(C(=O)O)c3)o2)C1=O	inactive
COC(=O)c1ccc(COc2ccc3c(c2)CCC3)o1	inactive
CN=c1scc(-c2ccccc2F)n1/N=C/c1ccc[nH]1	inactive
O=C(/C=C/c1ccc2c(c1)OCO2)N1CCCCC1	inactive
CCC(=O)NC(c1ccccc1OC)c1ccc2cccnc2c1O (stereo not drawn)	inactive
CCCC(=O)NC(c1ccc(OC)c(OC)c1)c1cc(Cl)c2cccnc2c1O (stereo not drawn)	inactive
COc1cnc(-c2ccccn2)nc1NC(C)C	inactive
COc1ccc(C(=O)C(CN2CCCC2)c2ccccc2)cc1 (stereo not drawn)	inactive
COc1ccc(C(=O)C(CN2CCOCC2)c2ccccc2)cc1 (stereo not drawn)	inactive
CCNC(=O)CC1C(=O)N(c2ccc(F)cc2)C(=O)N1CCc1ccc(OC)cc1 (stereo not drawn)	inactive
COc1ccc(C(=O)CCNc2ccc(F)cc2)cc1	inactive
c1ccc(-n2ncc3c(NCc4cccs4)ncnc32)cc1	inactive
CC(C)(C)c1ccc(C(=O)Nc2sc3c(c2C(=O)O)CCC3)cc1	inactive
Cc1cc(C)c2c(N)c(C(=O)Nc3ncc(C)s3)sc2n1	inactive
O=C(CC(=O)c1ccccc1)Nc1ccccc1	inactive
O=C(CNC(=O)c1ccc(Br)cc1)c1ccccc1	inactive
C/C(=N/N=C(/C)c1cccs1)c1cccs1	inactive
CCC[n+]1c(C)sc2c3c(ccc21)CCCC3	inactive
Cn1cc([N+](=O)[O-])c(C(=O)Nc2cc(Oc3ccccc3)cc([N+](=O)[O-])c2)n1	inactive

SMILES	outcome
Cc1nc2cc(NC(=O)Nc3cccc([N+](=O)[O-])c3)ccc2n1C	inactive
Cc1cc(C)c2c(N)c(C(=O)N/N=C/c3cccnc3)sc2n1	inactive
O=C(O)C1CCN(C(=O)OCc2ccccc2)CC1	inactive
Cc1ccc(NC(=O)/C=C/c2ccc([N+](=O)[O-])s2)c(C)c1	inactive
CC1CC(C)CN(C(=O)/C=C/c2ccc([N+](=O)[O-])s2)C1 (stereo not drawn)	inactive
O=C(/C=C/c1ccc([N+](=O)[O-])s1)N1CCCC1	inactive
O=C(/C=C/c1ccccc1)Nc1cccc(C(=O)O)c1	inactive
CC(C)N=c1c([N+](=O)[O-])nn(C)n1O	inactive
OCC1OC(n2cnc3c(NCc4ccco4)ncnc32)C(O)C1O (stereo not drawn)	inactive
CC(Oc1ccc(F)cc1)C(=O)Nc1nc(-c2ccccn2)cs1 (stereo not drawn)	inactive
CCC(=O)NCCc1nc2cc(NC(=O)c3cccc([N+](=O)[O-])c3)ccc2n1C	inactive
CCN1CCc2c(sc(NC(=O)c3ccc(S(=O)(=O)N4CCCCCC4)cc3)c2C(=O)NC)C1	inactive
O=C(N/N=C\c1cc(Cl)ccc1O)c1ccc(S(=O)(=O)N2CCCCC2)cc1	inactive
O=C(Nc1ccc(F)c(Cl)c1)c1ccc2c(c1)OCO2	inactive
O=C(Cn1cnc2ccccc2c1=O)Nc1ccc2c(c1)OCCO2	inactive
Cc1cc(C)n(-c2ccc(C(=O)Nc3ccc(C)c(S(=O)(=O)N4CCOCC4)c3)cc2)n1	inactive
COc1ccc(NS(=O)(=O)c2cc(NC(=O)CNC(=O)c3cccc(OC)c3)ccc2C)cc1	inactive
O=C(Nc1ccccc1F)C(=O)Nc1cccc2ccccc12	inactive
Cc1ccc2oc(C(Cl)(Cl)Cl)cc(=O)c2c1	inactive
O=C(CSc1nnnn1-c1ccc(O)cc1)Nc1cccc(S(=O)(=O)N2CCCC2)c1	inactive
O=C(CCl)Nc1cccc(S(=O)(=O)NC2=NCCCCC2)c1	inactive
COc1cccc(N2CCN(C(=O)c3ccc(CS(=O)c4ccccc4Cl)o3)CC2)c1 (stereo not drawn)	inactive
CC1CCN(c2nc3ccc(C(=O)O)cc3s2)CC1	inactive

SMILES	outcome
COc1ccc(C(=O)Nc2nc3ccc(OC)cc3s2)cc1	inactive
O=C(c1ccc(F)cc1)N1CCC(c2ccccc2)C1 (stereo not drawn)	inactive
CC(C)c1nnc(NC(=O)CCC2CCCCC2)s1	inactive
COc1ccc2oc(=O)c(C(=O)Nc3ccccc3C)cc2c1	inactive
c1ccc(OCc2nn3c(-c4ccccn4)nnc3s2)cc1	inactive
Cc1ccc(-c2c[n+](Cc3ccc(Cl)cc3)c3n2CCC3)cc1	inactive
COc1ccc(-c2c[n+](CC(=O)OC3CC(C)CCC3C(C)C)c3n2CCC3)cc1 (stereo not drawn)	inactive
COc1ccc(N/N=C/c2c(C(=O)O)ccc3ccccc23)cc1	inactive
Cc1ccc(COc2ccc(C)nc2[N+](=O)[O-])cc1	inactive
CCc1cc(C=NC2CCCCC2)c(O)s1	inactive
O=[N+]([O-])c1cc(Cl)cc(/C=N\Nc2ccccn2)c1O	inactive
COc1cc2c(c(OC)c1OC)-c1ccc(N(C)CC(OC)OC)c(=O)cc1[C@@H](NC(C)=O)CC2	inactive
Cc1cc(N2CCOCC2)ccc1/C=C\[N+](=O)[O-]	inactive
O=C(Nc1ccc(Cl)cc1)C1C2CCCCC21 (stereo not drawn)	inactive
COc1ccc(C(=O)NC(=O)Nc2cc(C)ccn2)cc1	inactive
N/C(=N\OC(=O)c1ccccc1)c1ccccn1	inactive
COCc1cc(C)nc2sc(C(=O)Nc3cccc(OC)c3)c(N)c12	inactive
Cc1cccc2sc(N(CCCN(C)C)C(=O)c3nc4ccccc4s3)nc12	inactive
O=[N+]([O-])c1c(NCCCO)cc(Sc2ccc(Cl)cc2)c2nonc12	inactive
CCC(=O)OCCNc1cc(Sc2nc3ccccc3[nH]2)c2nonc2c1[N+](=O)[O-]	inactive
CC(=O)OCCCNc1cc(Sc2ccc(Cl)cc2)c2nonc2c1[N+](=O)[O-]	inactive
